Cruzain inh noDet: qHTS Assay for Promiscuous and Specific Inhibitors of Cruzain (without detergent) | purified cruzain, Z-FR-AMC fluorescence, no detergent | Potency, µM, most hits filed as inhibitors | 2.3% of 200,000 active; note: nearly all actives have a fitted effect of over 40% in size
Target sequence (P25779 123-467 limits assumed): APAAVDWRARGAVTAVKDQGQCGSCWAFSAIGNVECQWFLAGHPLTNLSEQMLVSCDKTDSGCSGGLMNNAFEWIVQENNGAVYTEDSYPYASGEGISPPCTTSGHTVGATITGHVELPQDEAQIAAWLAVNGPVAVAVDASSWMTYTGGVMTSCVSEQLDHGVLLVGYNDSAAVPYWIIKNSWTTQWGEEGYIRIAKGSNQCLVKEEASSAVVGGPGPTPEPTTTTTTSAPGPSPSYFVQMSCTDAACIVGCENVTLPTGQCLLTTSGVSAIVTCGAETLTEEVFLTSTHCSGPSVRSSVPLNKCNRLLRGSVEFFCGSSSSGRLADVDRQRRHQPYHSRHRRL
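Detergent-free condition (0.00005% Triton X-100) in acetate buffer pH 5.5 with DTT. 1.5 nM enzyme and compound were pre-mixed 15 min, then 2 uM Z-FR-AMC substrate added; reaction progress from fluorescence change between first and third reads (60 s).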
Cruzain inh Det: qHTS Assay for Promiscuous and Specific Inhibitors of Cruzain (with detergent); Cruzipain (Trypanosoma cruzi), P25779; purified cruzain, Z-FR-AMC fluorescence, 0.01% Triton; Potency, µM, actives largely listed as inhibitors; 0.43% of 200,000 active; note: nearly all actives have a fitted effect of over 40% in size
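Cruzain (1.5 nM) preincubated 15 min at RT with compound in 100 mM sodium acetate pH 5.5, 5 mM DTT, 0.01% Triton X-100. Reaction started with 2 uM Z-FR-AMC; AMC fluorescence (ex 360/em 450 nm) change over 60 s gave rate.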
A number is an active result; 0 = inactive; ? = inconclusive. Most compounds without a hit are left out; they make up all but 2.6% or so of the library. Calls come from the whole dose curve; as a rule, active = well fitted curve in the direction sought with a large enough effect; inconclusive = small, poorly fitted or top-dose-only effect, or another doubt; inactive = no such curve, though single readings can be large; an effect the other way counts as inactive or inconclusive.

SMILES	Cruzain inh noDet	Cruzain inh Det
CS(=O)(=O)N1CCN(c2ccccc2NC(=O)c2ccc(-c3ccc(Cl)cc3Cl)o2)CC1	3.2µM	0
Cc1ccc(NC(=O)c2cnc(SCC(=O)N3CCCc4ccccc43)n(C)c2=O)cc1	0	0
CCOC(=O)CCc1c(C)c2ccc(OCc3ccc([N+](=O)[O-])cc3)cc2oc1=O	10µM	0
N#Cc1c(NC(=O)CN2CCOCC2)oc(-c2ccccc2)c1-c1ccccc1	?	0
COc1cc(OC)c(N(C)S(=O)(=O)c2cccc(C(=O)OCC(=O)c3c[nH]c4ccccc34)c2)cc1Cl	10µM	0
COc1ccc(C)cc1NC(=O)C1CCCN(c2ncnc3onc(C)c23)C1 (stereo unspecified)	0	0
CC1=N/C(=C/c2ccc([N+](=O)[O-])cc2)C(=O)N1c1ccc(Cl)cc1Cl	0	0
C=CC(=O)OCC(CO)(COC(=O)C=C)COC(=O)C=C	0	0
c1cc(CNc2ccc3c(c2)OCO3)ccn1	0	0
COC(=O)c1ccc(C(NC(=O)OCc2ccccc2)/C(=C/[C@@H](C)C(=O)NCc2ccc(OC)c(O)c2)c2cccnc2)cc1 (stereo partly specified)	?	0
O=Nc1ccc(NO)cc1	0	0
COC(=O)c1ccccc1NC(=O)c1cc(=O)c2ccc(C)c(C)c2o1	0	0
Cc1nc(SC(C)C(=O)Nc2ccccc2Cl)cc(-c2ccccc2)n1 (stereo unspecified)	0	0
COc1ccc(NC(=S)NNc2ccc([N+](=O)[O-])cc2S(=O)(=O)Nc2ccc(C)cc2C)cc1	25µM	0
Cc1ccsc1/C=C1\Oc2cc(OCC(=O)c3ccccc3)ccc2C1=O	13µM	0
COc1ccc(CC(N)C(=O)NC2C(CO)OC(n3cnc4c(N(C)C)ncnc43)C2O)cc1 (stereo unspecified)	0	0
Cc1ccc2nc(C3CCCN(C(=O)NCc4ccccc4)C3)[nH]c2c1 (stereo unspecified)	6.3µM	?
O=C(NCCc1ccccc1)c1cccs1	0	0
Cc1cc(C(=O)Nc2cnn(Cc3ccc(Cl)cc3Cl)c2)no1	0	0
COc1cc(OC)c2c(-c3cccc(/C=C/c4ccc(F)cc4)c3)cc(=O)oc2c1	10µM	0
Clc1ccccc1Cn1nnc2c(N3CCCC3)ncnc21	0	0
Cc1ccc2c(c1)C(=O)OC(C(=O)Nc1ncc(Cc3ccc(C(C)C)cc3)s1)C2 (stereo unspecified)	0	0
O=C(Nc1ccc2nc(-c3ccccc3)[nH]c2c1)c1ccco1	0	0
Clc1ccc(C2=C3CCCCn4c(-c5ccccc5)c[n+](c43)C2)cc1	?	0
Cc1ccc(S(=O)(=O)N(C)c2ccc(OCC(=O)Nc3nc(-c4ccccc4)cs3)cc2)cc1	7.9µM	0
SMILES	Cruzain inh noDet	Cruzain inh Det
COc1ccc(CN(C(=O)CSc2nnc(-c3ccccc3C)o2)c2ccc(F)cc2)cc1	0	0
OC[C@@H]1[C@@H](c2ccc(F)cc2)C(c2ccc(F)cc2)=NN1c1ccccc1	20µM	0
COc1ccc2nc(/C(C#N)=C\c3ccc(Oc4ccc([N+](=O)[O-])cn4)cc3)[nH]c2c1	25µM	0
CC1=C(C(=O)Nc2ccccc2)C(c2cccc(Cl)c2)n2nc(SCC(=O)c3ccc(C)cc3)nc2N1 (stereo unspecified)	0	0
COC(=O)c1ccccc1NC(=O)Cn1c(=O)n(CCC(=O)NCc2ccccc2OC)c(=O)c2ccccc21	0	0
Cn1c(=O)c(C(=O)COC(=O)c2cc(C(F)(F)F)nc3ccccc23)c(N)n(Cc2ccccc2)c1=O	0	0
C=CCc1ccccc1OCCSc1nc(-c2cccs2)nc2cc(=O)[nH]n12	7.9µM	0
O=C(Nc1ccc(F)cc1F)c1cc(-c2ccc(Cl)cc2)on1	0	0
O=C1C2C=CC=CC2=NC(=S)N1CCN1CCC(=C(c2ccc(F)cc2)c2ccc(F)cc2)CC1 (stereo unspecified)	13µM	0
Cc1cc(C)cc(-c2cc3c(c(-c4c(O)c(-c5cc(C)cc(C)c5)cc5c4CCCC5)c2O)CCCC3)c1	16µM	0
CC(C)(C)OC(=O)N1CCC(c2c(C(=O)NCCN3CCC(Cc4ccccc4)CC3)cnn2-c2cccc(Cl)c2)CC1	0	0
Cc1ccc(-c2cc(C(=O)Nc3cnn(C45CC6CC(CC(C6)C4)C5)c3)no2)cc1	12.6µM	0
CCOc1ccc(OCC(=O)Nc2ccc(S(=O)(=O)Nc3cc(C)on3)cc2)cc1	0	0
O=C(OCc1cccc2ccccc12)C1CC(=O)N(c2ccccc2)C1 (stereo unspecified)	0	0
COc1ccc(OC)c(NC(=O)c2ccc(CN(c3cc(Cl)ccc3C)S(=O)(=O)c3ccccc3)cc2)c1	10µM	0
Cc1cccc(C)c1NC(=O)c1nc(S(C)(=O)=O)ncc1N(Cc1ccc(F)cc1)Cc1ccco1	0	0
Cc1ccc(NC(=O)Cn2c(=O)n(Cc3nc(-c4ccccc4)no3)c(=O)c3ccccc32)cc1C	0	0
CCOc1ccccc1NC(=O)CSc1nc2ccccc2nc1Cc1ccc(C)cc1	0	0
Cc1ccc(-c2nc3cc(C(C)C)ccc3o2)cc1NC(=O)c1cc2ccccc2o1	?	0
O=C(CCC1CCCC1)Nc1nnc(-c2ccc3c(c2)OCO3)s1	10µM	0
CCc1ccc(NCCC(=O)c2ccc(Br)cc2)cc1	0	0
Cc1noc(C)c1CSc1nc2sc(C)c(C)c2c(=O)n1-c1ccccc1	0	0
Cc1c(Cl)cccc1Nc1nn2c(=O)c3ccc(C(=O)N(C)Cc4ccccc4)cc3nc2s1	0	0
COc1cc(-c2noc(CSc3nc(-c4ccc(F)cc4)cc(=O)[nH]3)n2)cc(OC)c1OC	0	0
CN(C)c1ncc(C(=O)NCc2ccccc2Cl)cn1	0	0
SMILES	Cruzain inh noDet	Cruzain inh Det
Cc1nnc(N/N=C/c2cccc(OCc3ccc(Cl)c(Cl)c3)c2)n1N	?	22µM
O=C(CSCc1nc2ccccc2[nH]1)Nc1ccc2ccccc2c1	?	0
CCCCCCCC/C=C\CCCCCCCCOC[C@H](COP(=O)([O-])OCC[N+](C)(C)C)OC(C)=O	?	0
Cc1ccc(C(=O)c2sc(Nc3ccccc3)c(C#N)c2N)cc1	0	0
Cc1cc(C)cc(OCC(=O)N(Cc2ccc(Cl)cc2)C2CCS(=O)(=O)C2)c1 (stereo unspecified)	?	0
COc1ccccc1/C=C/C(=C1/C(=O)N(c2ccccc2)N=C1C)c1ccc(C)cc1	25µM	0
CC(=O)c1c(N2CCN(Cc3ccccc3)CC2)[nH]c(-c2ccccc2)nc1=S	10µM	0
CCOC(=O)c1cccc(NC(=O)N2Cc3ccccc3Oc3ncccc32)c1	0	0
CC(C)CN(CC(C)C)C(=O)C1CCCN(S(=O)(=O)c2ccc3c(c2)oc(=O)n3C)C1 (stereo unspecified)	0	0
Cc1ccc(-n2ncc(C(=O)NCc3cccs3)c2C2CCN(C(=O)OC(C)(C)C)CC2)cc1	0	0

Assay outcomes: PubChem, National Center for Advancing Translational Sciences (NCATS)
